Rows were chosen to be rich in hits. Some 9.3% of all compounds tested hit in one or more screens of this group.
ELG1 genotox: inducers of genotoxicity in HEK293T ELG1-luciferase cells; HEK293T ELG1-luciferase reporter, luminescence, 16 h; Potency, µM (highest dose often 46 µM), for the others: at the top dose activity change, positive = activation, most hits filed as activators; actives 1.3% (n = 330,000); AID 504466; further: % of control where 0% means no effect; nearly all actives have a fitted effect of over 60% in size
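Quantitative HTS format in 1536-well plates. HEK293T ELG1-luciferase reporter cells receive test compound and are incubated 16 hr at 37 °C, 5% CO2; ONE-Glo added, 30 min room temperature, then luminescence read.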
Rab9 promoter act: activates the Rab9 promoter; Potency, µM (titrated, usually from 9.22 µM), for inactives: at the highest dose activation, negative = inhibition, hits mostly activators; actives 2.8% (n = 320,000); Huh7 Rab9 promoter-luciferase reporter, luminescence, 24 h; further: % of control where 0% means no effect; nearly all actives have a fitted effect of over 60% in size
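Promoter activation is measured as luciferase luminescence in Huh7 cells stably transfected with a Rab9 promoter–luciferase construct, following 24 h compound exposure at 37 °C and 10 min reagent incubation at ambient temperature.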
NPC1 prom act: activates the NPC1 promoter. Huh7 NPC1 promoter luciferase reporter, 24 h. actives 2.4% (n = 320,000). Potency, µM (doses to about 9.22 µM), for inactives: at the highest dose activation, hits mostly activators; further: % of control where 0% means no effect; nearly all actives have a fitted effect of over 60% in size
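Huh7 reporter cells (NPC1 promoter driving luciferase) are dosed with compound for 24 h at 37 °C, 5% CO2; luciferase detection reagent is then added and luminescence measured after 10 min at ambient temperature.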
ELG1 DNA repair: ELG1-dependent DNA repair inhibition; actives 2.3% (n = 330,000); AID 504467; HEK293T ELG1-luciferase reporter, luminescence, 16 h; DNA damage induced by 5-fluorouridine; Potency, µM (doses to about 46.1 µM), for the others: at the highest dose activity change, negative = inhibition, hits mostly inhibitors; further: on the % scale 0 is the no-effect control and ±100 the full control effect; nearly all actives have a fitted effect of over 55% in size
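Quantitative HTS, concentration-response format. 2,000 cells/well co-treated with 5-fluorouridine and compound, 16 hr in 5% CO2 at 37 °C; ONE-Glo luminescence read after 30 min.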
FLuc counter: inhibits or activates purified firefly luciferase, miR-21 counter-screen; purified FLuc, Km substrates, luminescence inhibition; actives 6.9% (n = 360,000); Potency, µM (top dose mostly 57.5 µM), without a hit: at the top dose activity change, negative = inhibition, most hits filed as inhibitors; AID 588342;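 further: plate controls were vehicle for no effect and reference inhibitor for full effect; nearly all actives have a fitted effect of over 55% in size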
Target sequence (P08659 whole entry, looked up): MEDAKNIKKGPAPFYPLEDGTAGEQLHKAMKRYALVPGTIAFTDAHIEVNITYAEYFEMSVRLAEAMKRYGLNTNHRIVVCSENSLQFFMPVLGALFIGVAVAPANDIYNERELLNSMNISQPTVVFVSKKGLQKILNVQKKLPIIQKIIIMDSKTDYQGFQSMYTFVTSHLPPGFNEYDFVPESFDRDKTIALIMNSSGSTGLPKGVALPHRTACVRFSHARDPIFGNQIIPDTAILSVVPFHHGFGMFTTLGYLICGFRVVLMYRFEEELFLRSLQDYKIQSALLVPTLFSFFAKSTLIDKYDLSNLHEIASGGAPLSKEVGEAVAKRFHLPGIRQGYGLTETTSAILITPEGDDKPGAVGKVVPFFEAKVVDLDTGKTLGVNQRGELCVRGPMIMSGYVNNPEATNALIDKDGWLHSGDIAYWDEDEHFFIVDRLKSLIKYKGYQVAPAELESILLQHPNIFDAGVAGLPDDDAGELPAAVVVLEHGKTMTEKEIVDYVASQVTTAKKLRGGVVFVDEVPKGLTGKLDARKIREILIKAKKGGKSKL
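Purified P. pyralis luciferase (10nM final) with 10uM D-luciferin and 10uM ATP (Km levels) in 50mM Tris acetate pH 7.5, 10mM Mg acetate, 0.01% Tween-20, 0.05% BSA; qHTS 6-point titration, ~60 µM downward; luminescence read.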
SMN2 splice enh: increases expression of the SMN2 splice variant; AID 1458; actives 2.8% (n = 210,000); HEK293 SMN2-luciferase splicing reporter, luminescence, 30-36 h; Potency, µM (series often up to 46.1 µM), for the others: at the top dose activity change, positive = activation, usual class: activators; further: % of control where 0% means no effect; nearly all actives have a fitted effect of over 55% in size
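HEK293 cells carry an SMN2 […]–luciferase reporter in which exon 7 inclusion puts luciferase in frame. Cells were plated 10-12 h before compound addition, then incubated 30-36 h at 37C. ONE-Glo luminescence was read; sodium butyrate at 4.5 mM final served as control.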
* marks the source's active call; other numbers are inactive results; ? = inconclusive; . = no result shown; [ ] = remark or other dose. The call rests on the fitted dose curve; in most records, active means well fitted curve in the direction sought with a large enough effect; inconclusive means small, poorly fitted or top-dose-only effect, or another doubt; inactive means no such curve, though single readings can be large; an effect the other way counts as inactive or inconclusive. Potency means the concentration at half of the fitted maximal effect.

SMILES	ELG1 genotox	Rab9 promoter act	NPC1 prom act	ELG1 DNA repair	FLuc counter	SMN2 splice enh
O=C(N/N=C/c1c[nH]c2ccc(Br)cc12)c1ccc2c(c1)OCO2	-1%	-4%	-2%	3%	27µM*	23%
COc1cc(Nc2nc3ccccc3nc2NS(=O)(=O)c2ccc([N+](=O)[O-])cc2)cc(OC)c1OC	-9%	-29%	-14%	16µM*	-7%	.
Cc1ccccc1NC(=O)Nc1cccs1	0%	19%	1%	9%	?	0%
C=CCc1cccc2cc(-c3nc4ccc(C)cc4[nH]3)c(=O)oc12	.	.	.	.	-17%	.
COc1ccc(C(=O)O/N=C(\N)c2ccc(Br)cc2)cc1	16%	?	?	?	3µM*	.
O=C(COc1cccc2cccnc12)Nc1nccs1	?	4µM*	?	?	12µM*	?
COC(=O)c1ccc(/C=N/Nc2nc(C)c(C)s2)cc1	-7%	0.45µM*	0.35µM*	?	1.1µM*	.
O=C(CCC(=O)N1CCN(c2ccc(O)cc2)CC1)c1ccc(Br)cc1	1%	-10%	13%	?	-3%	.
CCN(CC)c1nc2c(s1)C(=O)NCCC2	1%	-4%	-1%	5%	-10%	2%
O=C(Nc1sc2c(c1C(=O)O)CCC2)c1cccs1	8%	28%	17%	?	17µM*	?
Cc1nn(Cc2cccc(C(=O)Nc3ccn(Cc4c(F)c(F)cc(F)c4F)n3)c2)c(C)c1[N+](=O)[O-]	-14%	3%	-5%	21µM*	0%	-23%
COc1ccc(S(=O)(=O)N2CCN(C(=O)c3ccc([N+](=O)[O-])o3)CC2)cc1	-8%	17%	-8%	?	4%	.
CC1Cc2ccccc2N1C(=O)CSc1nnc2n1C(C)(C)Cc1ccccc1-2 (stereo not given)	-19%	-2%	-7%	?	4%	-32%
Nn1c(SCc2cccc(Cl)c2)nnc1-c1ccncc1	-1%	-1%	-36%	?	0%	.
O=C(O)c1cc(S(=O)(=O)Nc2ccc3c(c2)OCCO3)c(Cl)cc1Cl	9.2µM*	4%	2%	?	?	-12%
N#Cc1cc2c(nc1SCC(N)=O)CCCCC2	?	3.2µM*	4µM*	?	-14%	25µM*
O=C(C1=C[C@H](c2ccccc2)C[C@H](OCc2ccc(CO)cc2)O1)N1CCN(Cc2ccccc2)CC1	-5%	-1%	-5%	?	0%	.
COc1cccc2cc(NC(=O)C3CCCCC3)c(=O)oc12	?	1.8µM*	3.2µM*	?	?	?
CC(C)C[C@H](NC(=O)N1CC(=O)Nc2ccccc21)C(=O)N[C@H](Cc1c[nH]c2ccccc12)C(=O)O	-3%	1%	1%	4%	0%	.
CCOC(=O)C1=C(COC(=O)/C=C/c2ccc(SC)cc2)NC(=O)NC1C (stereo not given)	-9%	0%	1%	10µM*	-2%	.
CC(C)c1ccc(NC(=O)COC(=O)CSc2nnc(N)s2)cc1	0%	3%	0%	23%	15µM*	2%
COc1ccc([N+](=O)[O-])cc1NC(=O)C1(c2ccccc2)CCOCC1	-3%	0%	-11%	-14%	1%	-15%
CCCCOC(=O)C1=C(C)NC(=O)NC1c1cccc([N+](=O)[O-])c1 (stereo not given)	-11%	2%	2%	6.5µM*	10%	.
CCOc1cc(/C=C2/C(=O)ON=C2C)ccc1O	2%	1%	2%	-2%	?	.
CCOc1nc(-c2ccccc2)ccc1-c1noc(-c2ccco2)n1	9%	-10%	-9%	-5%	-1%	-7%
SMILES	ELG1 genotox	Rab9 promoter act	NPC1 prom act	ELG1 DNA repair	FLuc counter	SMN2 splice enh
CCOc1ccc(NC(=O)N2CCN3CCCCC3C2)cc1 (stereo not given)	.	.	.	.	-2%	.
COc1ccc(C(=O)Nc2ccc(Nc3ccccc3)cc2)cc1[N+](=O)[O-]	-11%	-1%	-6%	?	1%	.
O=C(Nc1ccccn1)C1CCN(S(=O)(=O)c2cccc3nonc23)CC1	1%	2%	-4%	?	2%	-20%
CNS(=O)(=O)c1cccc(C(=O)OCC(=O)NCc2ccccc2)c1	1%	12%	-1%	8%	3%	-3%
CCN(CC)CCNC(=O)c1ccc(NC(=O)C2CC(=O)N(c3ccc4c(c3)OCCO4)C2)cc1 (stereo not given)	1%	0%	-2%	13%	2%	.
Clc1ncnc2c1oc1ccccc12	?	-1%	1%	?	9.5µM*	13µM*
N#CC1=C(N)Oc2cc3c(cc2C1c1ccc(Cl)cc1)OCO3 (stereo not given)	-2%	-1%	-4%	?	-2%	25µM*
COc1cc(/C=N/NC(=O)CCn2c3ccccc3c3ccccc32)cc(OC)c1OC	0%	-5%	-4%	18µM*	2%	-13%
C=CCOc1ccccc1C(=O)/C=C1/C(=O)Nc2ccccc21	?	-5%	3%	1%	?	.
Cc1cc(/C=N/NC(=O)c2ccc(CN3CCOCC3)cc2)c(C)n1-c1ccccc1	?	-1%	1%	-8%	6.7µM*	-51%
O=C(CSc1nnc(-c2ccco2)o1)N1CCOCC1	0%	3%	0%	?	-6%	18%
Cc1ccc(NC(=O)c2cccc(Cl)c2)nc1	26%	7%	25%	?	?	5%
CCCN1C(=O)/C(=C/c2nc3ccccc3c(=O)[nH]2)c2ccccc21	?	-1%	3%	-6%	0%	22%
CCCC(=O)Nc1ccc2oc(-c3ccncc3)nc2c1	15%	15%	-24%	4%	?	-12%
Cc1cccc(C)c1NC(=O)CCCSc1nnc(-c2ccc(F)cc2)n1-c1ccccc1	-7%	-3%	-5%	16µM*	2%	-56%
CC1=CC2=NC(=O)/C(=C\c3cccn3CCOc3ccc(C)c(C)c3)C(=N)N2O1	1%	19%	14%	18µM*	-1%	10%[1.84 µM]
CCCCCc1ccc(-c2ccc(/C=C/C(N)=O)cc2)nc1	16%	?	?	?	4.8µM*	-1%
Cc1nn(C)cc1/C=N/n1nnnc1N	3%	0%	2%	?	5%	-13%
COc1ccc(-c2oc3cc(O)c(OC)c(O)c3c(=O)c2OC)cc1	18%	-1%	-20%	12%	19µM*	.
CCOc1ccc(NC(=O)c2ccc(NC(=S)NC3CCCCC3)cc2)cc1	21%	1%	12%	?	?	20%
CCCCOCCCN1CC(=O)N2[C@@H](Cc3c([nH]c4ccccc34)C2(C)C)C1=O	-15%	-5%[1.84 µM]	-3%	13µM*	1%	.
Cc1c(/C=N/NC(=O)c2sc3ccccc3c2Cl)cnn1C	-1%	0%	3%	0%	?	4%

Compound activity (PubChem)
